We go through twelve molecules from PubChem BioAssay (NCATS).

Assay [1] is described as follows: qHTS of pediatric cancer cell lines to identify multiple opportunities for drug repurposing: Primary screen for DAOY cells (AID 1347090). Note: nearly all actives have a fitted effect of over 55% in size. Note: potency is the fitted concentration of half-maximal effect. In short, it runs like this:
(§1)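 Eight- or eleven-point concentration series, 48 h treatment at 37 degrees C in growth media; readout CellTiter-Glo luminescence. Potency and efficacy were taken from the concentration-response curves.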
In general terms: Quantitative high-throughput screening tests each substance at several concentrations.

The nature of assay [2]: qHTS of pediatric cancer cell lines to identify multiple opportunities for drug repurposing: Primary screen for SJ-GBM2 cells (AID 1347091). Note: potency is the fitted concentration of half-maximal effect. In short, it runs like this: as §1
The nature of assay [3]: qHTS of pediatric cancer cell lines to identify multiple opportunities for drug repurposing: Primary screen for A673 cells (AID 1347092). Note: nearly all actives have a fitted effect of over 45% in size. Note: potency is the fitted concentration of half-maximal effect. The essentials:
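Cells are plated, rested 5 h, dosed by pintool, incubated 48 h, then lysed with CellTiter-Glo and read by luminescence. DMSO is the neutral control; bortezomib at 2.3 uM final is the positive control.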

A short description of assay [4]: qHTS of pediatric cancer cell lines to identify multiple opportunities for drug repurposing: Primary screen for SK-N-MC cells (AID 1347093). Note: potency is the fitted concentration of half-maximal effect. The essentials: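 Metabolically active cells were quantified by ATP-dependent luminescence (CellTiter-Glo, 15 min at room temperature) following 48 h treatment. Cells had been plated at 500-1,000 per well and settled for 5 h beforehand.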

Assay [5] in a line: qHTS of pediatric cancer cell lines to identify multiple opportunities for drug repurposing: Primary screen for BT-37 cells (AID 1347094). Note: potency is the fitted concentration of half-maximal effect. The essentials:
(§2)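 500-1,000 cells/well; 5 h pre-incubation 37 °C/5% CO2; compound pinned; 48 h; CellTiter-Glo, 15 min RT; luminescence. MIPE 11-pt from 0.78 nM, NPC 8-pt from 0.59 nM final. Bortezomib 2.3 µM final as positive control.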

The nature of assay [6]: qHTS of pediatric cancer cell lines to identify multiple opportunities for drug repurposing: Primary screen for NB-EBc1 cells (AID 1347095). Note: potency is the fitted concentration of half-maximal effect. In short, it runs like this:
as §2

A short description of assay [7]: qHTS of pediatric cancer cell lines to identify multiple opportunities for drug repurposing: Primary screen for U-2 OS cells (AID 1347096). Note: nearly all actives have a fitted effect of over 50% in size. The essentials: (§3)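 Cells (500-1,000/well) in growth media were settled 5 h at 37 degrees C, then given compounds for 48 h. Viability was read as CellTiter-Glo luminescence. Primary runs used MIPE at 11 points (0.78 nM-46 µM) and NPC at 8 points (0.59 nM-46 µM); follow-ups used 11 points.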

Assay [8] can be described thus: qHTS of pediatric cancer cell lines to identify multiple opportunities for drug repurposing: Primary screen for Saos-2 cells (AID 1347097). Note: nearly all actives have a fitted effect of over 40% in size. Note: potency is the fitted concentration of half-maximal effect. The essentials:
as §2

The nature of assay [9]: qHTS of pediatric cancer cell lines to identify multiple opportunities for drug repurposing: Primary screen for NB1643 cells (AID 1347099). Note: nearly all actives have a fitted effect of over 50% in size. Note: potency is the fitted concentration of half-maximal effect. The essentials:
as §2

The nature of assay [10]: qHTS of pediatric cancer cell lines to identify multiple opportunities for drug repurposing: Primary screen for LAN-5 cells (AID 1347100). Note: potency is the fitted concentration of half-maximal effect. In short, it runs like this: as §3
The nature of assay [11]: qHTS of pediatric cancer cell lines to identify multiple opportunities for drug repurposing: Primary screen for BT-12 cells (AID 1347101). Note: nearly all actives have a fitted effect of over 25% in size. Note: potency is the fitted concentration of half-maximal effect. In short, it runs like this: (§4)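 Cells (500-1,000/well) rested 5 h, then received compounds for 48 h; metabolically active cells were measured by CellTiter-Glo luminescence. Final concentrations spanned up to 46 µM (MIPE, 11-point) or 0.59 nM-46 µM (NPC, 8-point) in primary screens, 11-point in follow-ups.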

Assay [12] in a line: qHTS of pediatric cancer cell lines to identify multiple opportunities for drug repurposing: Primary screen for Rh18 cells (AID 1347102). Note: nearly all actives have a fitted effect of over 65% in size. Note: potency is the fitted concentration of half-maximal effect. In short, it runs like this: as §3
Assay [13] can be described thus: qHTS of pediatric cancer cell lines to identify multiple opportunities for drug repurposing: Primary screen for OHS-50 cells (AID 1347103). Note: nearly all actives have a fitted effect of over 40% in size. Note: potency is the fitted concentration of half-maximal effect. In short, it runs like this: as §4
The nature of assay [14]: qHTS of pediatric cancer cell lines to identify multiple opportunities for drug repurposing: Primary screen for RD cells (AID 1347104). Note: nearly all actives have a fitted effect of over 55% in size. Note: potency is the fitted concentration of half-maximal effect. In short, it runs like this: as §2
Assay [15] can be described thus: qHTS of pediatric cancer cell lines to identify multiple opportunities for drug repurposing: Primary screen for MG 63 (6-TG R) cells (AID 1347105). Note: nearly all actives have a fitted effect of over 50% in size. Note: potency is the fitted concentration of half-maximal effect. The essentials: as §2
Assay [16] in a line: qHTS of pediatric cancer cell lines to identify multiple opportunities for drug repurposing: Primary screen for control Hh wild type fibroblast cells (AID 1347106).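 Note: series mostly up to about 46 µM; a drop in luminescence marks cytotoxicity and a rise apparent proliferation; nearly all actives have a fitted effect of over 55% in size.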 In short, it runs like this:
as §3

The nature of assay [17]: qHTS of pediatric cancer cell lines to identify multiple opportunities for drug repurposing: Primary screen for Rh30 cells (AID 1347107). Note: series mostly up to about 46 µM; nearly all actives have a fitted effect of over 75% in size. The essentials: as §3
The nature of assay [18]: qHTS of pediatric cancer cell lines to identify multiple opportunities for drug repurposing: Primary screen for Rh41 cells (AID 1347108).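 Note: series mostly up to about 46 µM; luminescence drop marks cytotoxic hits; nearly all actives have a fitted effect of over 70% in size.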 The essentials: as §2
A short description of assay [19]: qHTS of pediatric cancer cell lines to identify multiple opportunities for drug repurposing: Primary screen for SK-N-SH cells (AID 1347098). Note: nearly all actives have a fitted effect of over 65% in size. Note: potency is the fitted concentration of half-maximal effect. The essentials:
as §4

Assay [20] can be described thus: qHTS of pediatric cancer cell lines to identify multiple opportunities for drug repurposing: Confirmatory screen for NB1643 cells (AID 1347109). Note: nearly all actives have a fitted effect of over 45% in size. Note: potency is the fitted concentration of half-maximal effect. In short, it runs like this:
as §3

Results filed as inconclusive are left out. A number with no mark means an inactive call. Activity calls are given as the source filed them. Calls come from the whole dose curve; as a rule, active = well fitted curve in the direction sought with a large enough effect; inconclusive = small, poorly fitted or top-dose-only effect, or another doubt; inactive = no such curve, though single readings can be large; an effect the other way counts as inactive or inconclusive.

For `CC=C1C2C=C(C)CC1(N)c1ccc(=O)[nH]c1C2` (configuration not stated), the Potency entry in [1], in assay [2], in [3], in assay [4], in assay [5] and in assay [6] was “inactive” each time. In addition, the Potency result in assay [7], in assay [8], in assay [9], in [10], in [11] and in [12] was “inactive” in each case. The Potency entry in assay [13], in assay [14], in assay [15], in [16], in [17] and in assay [18] was “inactive” throughout.
Consider `CON(C)C(=O)N1N=C(c2cc(F)ccc2F)S[C@]1(CCCN)c1ccccc1`, for which the Potency in assay [1] is 1.5 nM (active); in [2], 1 nM (active); in [3] it was 1 nM (active); in assay [4], 1 nM (active); in assay [6], 1 nM (active); in assay [11], 15300 nM (active). Further, the Potency in [13] is 1 nM (active). For the same molecule, the Potency entry in assay [5], in assay [7] and in [17] was “inactive” each time.
`O=c1[nH]c(=O)n([C@H]2C[C@@H](O)[C@@H](CO)O2)cc1I`: the Potency entry in [1], in assay [2], in assay [3], in assay [4], in assay [5] and in assay [6] was “inactive” throughout. Also, the Potency entry in [7], in assay [19], in assay [9], in assay [12], in [13] and in [14] was “inactive” throughout. Besides, the Potency result in assay [15], in assay [16], in [17] and in assay [18] was “inactive” each time.
As to `Clc1ccc(C2(c3ccc(-c4cn[nH]c4)cc3)CCNCC2)cc1`, the Potency in [1] is 23500 nM (active); in [2], 5260 nM (active); in assay [3], 18700 nM (active); in [4], 6620 nM (active); in assay [6], 16600 nM (active); in assay [19] it was 24100 nM (active). Further, the Potency in assay [14] was 26400 nM (active); in [15] it was 5900 nM (active). Moreover, the Potency result in assay [5], in assay [7], in assay [11] and in assay [16] was “inactive” in each case.
`CN[C@@H]1[C@@H](O)[C@@H](O[C@@H]2[C@@H](O)[C@H](O[C@H]3O[C@H](CN)[C@@H](O)[C@H](O)[C@@H]3O)[C@@H](N)C[C@@H]2NC(=O)[C@@H](O)CN)OC[C@]1(C)O`: the Potency result in assay [1], in assay [2], in [3], in assay [4], in assay [5] and in assay [6] was “inactive” in each case. Besides, the Potency entry in assay [7], in [8], in assay [9], in [10], in assay [11] and in assay [12] was “inactive” in each case. Also, the Potency result in assay [13], in assay [14], in [15], in [16], in [17] and in assay [18] was “inactive” throughout.
Turning to `Cc1ccc(C(=O)N(CCCN)[C@@H](c2oc3cc(Cl)ccc3c(=O)c2Cc2ccccc2)C(C)C)cc1`, the Potency was 1 nM (active) in assay [1]; 1 nM (active) in assay [2]; 1 nM (active) in assay [3]; 23500 nM (active) in [4]; 1 nM (active) in assay [5]; 1 nM (active) in [6]. Besides, the Potency in assay [8] is 1 nM (active); in [10] it was 1 nM (active); in assay [11] it was 1 nM (active); in assay [12] it was 26400 nM (active); in assay [13] it was 1 nM (active); in assay [20], 6570 nM (active). Moreover, the Potency result in assay [9], in assay [15], in assay [16] and in assay [17] was “inactive” in each case.
`COc1ccc2c(c1)CC[C@H]1[C@@H]2CC[C@]2(C)[C@@H](NCCCCCCN3C(=O)C=CC3=O)CC[C@H]12`: the Potency entry in assay [1], in [2], in [3], in [4], in assay [5] and in assay [6] was “inactive” throughout. For the same molecule, the Potency result in assay [7], in assay [10], in assay [12], in assay [14], in assay [15] and in assay [16] was “inactive” in each case.
In the case of `Cc1ccc(S(=O)(=O)Nc2nc3ccccc3nc2Nc2ccc3nsnc3c2)cc1`, the Potency is 407 nM (active) in assay [1]; 57.5 nM (active) in [2]; 1.3 nM (active) in assay [3]; 51.2 nM (active) in assay [4]; 37.6 nM (active) in [5]; 645 nM (active) in assay [6]. The Potency in [8] is 45.7 nM (active); in assay [10], 32.3 nM (active); in [11], 66.8 nM (active); in assay [13], 42.1 nM (active); in assay [14], 51.2 nM (active); in assay [20], 9100 nM (active). Also, in assay [16], the Potency result is “inactive”.
Take `CN1C(=O)C(Cc2c[nH]c3ccccc23)NC1=S` (configuration not stated): the Potency entry in assay [1], in assay [2], in [3], in [4], in assay [5] and in [6] was “inactive” throughout. The Potency result in assay [7], in [8], in assay [19], in assay [10], in assay [11] and in [13] was “inactive” in each case. In addition, the Potency result in assay [14], in [15], in [16] and in assay [17] was “inactive” each time.
As for `CN[C@@H]1CN(c2ccc3c(=O)c(C(=O)O)cn(-c4nccs4)c3n2)C[C@@H]1OC`, the Potency in assay [1] was 8120 nM (active); in assay [2] it was 1150 nM (active); in [3], 8120 nM (active); in assay [4] it was 1290 nM (active); in assay [5], 3350 nM (active); in assay [6] it was 407 nM (active). Besides, the Potency was 9370 nM (active) in assay [19]; 1620 nM (active) in assay [9]; 9430 nM (active) in assay [11]; 16800 nM (active) in assay [13]; 14400 nM (active) in assay [14]; 1820 nM (active) in assay [20]. Also, the Potency entry in assay [7], in [8] and in assay [16] was “inactive” throughout.
For `COc1cc([C@@H]2c3cc4c(cc3[C@@H](O[C@@H]3O[C@@H]5CO[C@@H](C)O[C@@H]5[C@H](O)[C@@H]3O)[C@H]3COC(=O)[C@H]23)OCO4)cc(OC)c1O`, the Potency is 1480 nM (active) in assay [1]; 590 nM (active) in [2]; 1480 nM (active) in [3]; 469 nM (active) in [4]; 485 nM (active) in [5]; 187 nM (active) in assay [6]. Moreover, the Potency in assay [8] is 3320 nM (active); in [9], 662 nM (active); in [10] it was 235 nM (active); in assay [13] it was 2730 nM (active); in assay [20], 1470 nM (active). For the same molecule, the Potency entry in assay [16] and in assay [17] was “inactive” throughout.
For the molecule `Cc1ccccc1-n1c(Cn2nc(-c3cccc(O)c3)c3c(N)ncnc32)nc2cccc(C)c2c1=O`, the Potency in assay [1] was 1180 nM (active); in assay [2], 16.6 nM (active); in assay [3] it was 4.7 nM (active); in [4] it was 41.8 nM (active); in [5] it was 54.4 nM (active); in assay [6], 74.3 nM (active). Further, the Potency is 59 nM (active) in [8], 833 nM (active) in assay [9], 38.5 nM (active) in assay [13] and 118 nM (active) in assay [14]. The Potency entry in [16], in [17] and in [20] was “inactive” each time.
